The list is not random: actives were taken first. Their share in the collection is about 3.1%.
MLL AF4-AF9 inh: inhibitors of AF4 peptide binding to AF9, primary screen, biochemical, AlphaScreen, biotin-AF4 peptide, FLAG-AF9, single point | Protein AF-9 (Homo sapiens), P42568 | inhibition, % at 10 µM | 350,000 tested, 0.47% active;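 active = every replicate reaching a set inhibition limit, whatever the replicate mean, cut at about 25% in these data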;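 note: 0% = plate neutral control median and 100% = total signal loss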
dFosB activator: activators of delta FosB homodimer, primary screen, biochemical, fluorescence polarization, TAMRA-CDK5 oligo, single point. AID 493131, 2011. purified delta FosB; percent of positive-control signal above neutral wells. activation, % at 25 µM. 340,000 tested, 0.99% active;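 active = mean activation above about 17%, with every replicate also reaching it, limit read from the data, passing the limit was not always enough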
Target sequence (P13346 whole entry, looked up): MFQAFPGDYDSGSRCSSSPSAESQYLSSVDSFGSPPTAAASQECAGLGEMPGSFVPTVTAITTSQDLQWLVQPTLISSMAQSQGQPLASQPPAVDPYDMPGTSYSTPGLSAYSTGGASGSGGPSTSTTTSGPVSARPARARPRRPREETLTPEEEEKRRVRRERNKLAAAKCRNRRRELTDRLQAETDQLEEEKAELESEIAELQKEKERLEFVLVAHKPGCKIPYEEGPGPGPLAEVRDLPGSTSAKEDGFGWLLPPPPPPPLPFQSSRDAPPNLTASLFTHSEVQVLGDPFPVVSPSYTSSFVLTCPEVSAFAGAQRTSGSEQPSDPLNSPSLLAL
RAD52 inh: RAD52 DNA annealing inhibitors, primary screen, biochemical, FRET, single point, set 2; DNA repair protein RAD52 homolog (Homo sapiens), P43351; recombinant RAD52 DNA annealing, FRET fluorescence; inhibition, % at 18.7 µM; 360,000 tested, 0.46% active; AID 651710, 2012;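 active = every replicate showing at least 50% inhibition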
DENV2 CPE rescue: inhibitors of DENV2 cytopathic effect, primary screen, cell-based, plate reader, single concentration; DENV2-infected cells, cytopathic effect rescue; 350,000 tested, 1.7% active; CPE inhibition, % at 9.99 µM; in the data active = CPE inhibition above about 20%, passing the limit was not always enough; tested in BHK-21 cells;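 note: 0% = median of neutral control wells and 100% = median of positive control wells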
RAD54 inh: inhibitors of human RAD54 branch migration, primary screen, biochemical, fluorescence, single point; DNA repair and recombination protein RAD54-like (Homo sapiens), Q92698; RAD54 Holliday junction branch migration, FAM/BHQ fluorescence; inhibition, % at 10.4 µM; 360,000 tested, 0.14% active;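 active = mean normalized replicate activity at least 40 and at least half of replicates scoring 40 or more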;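 note: 0% = median of neutral control wells and 100% = median of positive control wells; inhibitors cause a drop in the FAM fluorescence signal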
GSIS activator: GLuc luminescence reporter in INS-1E cells, primary screen for activators of glucose-dependent secretion of insulin; INS-1E GLuc reporter insulin secretion, 2-3 h; activation, % at 16.6 µM; 370,000 tested, 0.61% active; AID 743287, 2014;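 active = lowest replicate activation of at least 40%, so every replicate reaches that level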;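 note: 0% = median of neutral control wells and 100% = median of IBMX positive control wells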
Active calls of the source: *.

Results for C[C@H]1CN([C@@H](C)CO)C(=O)c2cccc(N(C)C)c2O[C@@H]1CN(C)Cc1ccc(-c2ccccc2)cc1 ?
MLL AF4-AF9 inh: 5.4; RAD52 inh: -2.0; DENV2 CPE rescue: 2.2; RAD54 inh: 5.4; GSIS activator: -1.6

What do the screens show for `CN(C)C(=O)C[C@H]1CC[C@@H](NC(=O)NC2CCCCC2)[C@H](CO)O1`?
MLL AF4-AF9 inh: -2.2; RAD52 inh: 0.9; DENV2 CPE rescue: 12.8; RAD54 inh: 0.9; GSIS activator: 1.5

What do the screens show for `O=C(NC1CCC1)[C@@H]1[C@@H](CO)[C@@H]2Cn3c(ccc(-c4ccc(F)cc4)c3=O)[C@@H]2N1Cc1ccccn1`?
MLL AF4-AF9 inh: -3.4; RAD52 inh: 4.5; DENV2 CPE rescue: 0.4; RAD54 inh: inconclusive; GSIS activator: 0.8

How did COC(=O)CN1C(=O)[C@H]2[C@@H](/C=C/c3ccccc3)N3C(=O)CN(Cc4ccccc4)C(=O)[C@@]3(C)[C@H]2C1=O do in these assays?
MLL AF4-AF9 inh: -1.8; dFosB activator: -0.2; RAD52 inh: -11.0; DENV2 CPE rescue: 50.1*; RAD54 inh: -3.6; GSIS activator: -2.3

What do the screens show for `C[C@H]1CN([C@@H](C)CO)C(=O)c2cc(NS(=O)(=O)c3ccccc3)ccc2O[C@H]1CN(C)S(C)(=O)=O`?
MLL AF4-AF9 inh: 0.2; RAD52 inh: 4.4; DENV2 CPE rescue: 1.4; RAD54 inh: -8.6; GSIS activator: -3.2

How did COc1ccc(CN(C)C[C@H]2OCCCC[C@@H](C)Oc3ccc(NC(=O)Nc4ccc5c(c4)OCO5)cc3C(=O)N([C@@H](C)CO)C[C@@H]2C)cc1 do in these assays?
MLL AF4-AF9 inh: 27.7*; RAD52 inh: 28.9; DENV2 CPE rescue: -4.2; RAD54 inh: 3.8; GSIS activator: -42.6

Results for CO[C@H]1CN(C)C(=O)c2cc(NC(=O)CC(F)(F)F)ccc2OC[C@@H](C)NC[C@H]1C ?
MLL AF4-AF9 inh: -8.9; RAD52 inh: -177.2; DENV2 CPE rescue: 25.8*; GSIS activator: 4.5

What do the screens show for `CN(C)C(=O)c1cccc(-c2cccc(-c3nc(C(=O)NCc4ccccc4)cc4c3[C@H](CCO)N([S@@](=O)C(C)(C)C)C4)c2)c1`?
MLL AF4-AF9 inh: 6.2; RAD52 inh: -55.3; DENV2 CPE rescue: -2.4; RAD54 inh: -5.7; GSIS activator: -0.5

What do the screens show for `CC(=O)N1CCN(c2nnc(-c3ccccc3)c3ccccc23)CC1`?
MLL AF4-AF9 inh: 0.7; dFosB activator: -11.6; RAD52 inh: 5.2; DENV2 CPE rescue: 2.5; RAD54 inh: -19.6; GSIS activator: 40.5*

Results for COc1ccc(NC(=O)N[C@@H]2CC[C@@H](CCn3cc(-c4ccccc4F)nn3)O[C@H]2CO)cc1 ?
MLL AF4-AF9 inh: 0.1; RAD52 inh: -2.5; DENV2 CPE rescue: 2.5; RAD54 inh: 1.1; GSIS activator: 7.9

How did CCOC(=O)c1sc(NC(C)=O)c(C(=O)OCC)c1C do in these assays?
dFosB activator: -16.2; RAD52 inh: -3.3; RAD54 inh: -9.3; GSIS activator: -1.3

How did Cc1noc(C)c1S(=O)(=O)Nc1ccc2c(c1)C(=O)N([C@@H](C)CO)C[C@H](C)[C@H](CN(C)C(=O)CCC(F)(F)F)OCCCC[C@H](C)O2 do in these assays?
MLL AF4-AF9 inh: 1.2; RAD52 inh: 6.7; DENV2 CPE rescue: 33.9*; RAD54 inh: 6.8; GSIS activator: -12.8

What do the screens show for `O=C(Cn1c2[n+](c3ccccc31)CC(O)CS2)c1ccccc1` (stereo unspecified)?
MLL AF4-AF9 inh: -2.1; dFosB activator: -11.5; RAD52 inh: -1.0; DENV2 CPE rescue: 57.8*; GSIS activator: 4.7

What do the screens show for `O=C(N[C@H](Cc1ccccc1)C(=O)NC1CCCCC1)[C@H]1O[C@@H](n2ccc(=O)[nH]c2=O)[C@H](O)[C@@H]1O`?
RAD52 inh: -10.4; DENV2 CPE rescue: 28.5*; GSIS activator: 2.8

What do the screens show for `COc1ccc(CCNc2ccncn2)cc1OC`?
dFosB activator: -5.1; GSIS activator: 45.4*

What do the screens show for `CCCC(=O)Nc1ccc2c(c1)OC[C@H](C)N(CCC(F)(F)F)C[C@H](C)[C@@H](OC)CN(C)C2=O`?
MLL AF4-AF9 inh: -3.1; RAD52 inh: 22.4; DENV2 CPE rescue: 30.5*; GSIS activator: -16.4

How did Cc1cccc([C@@H]2[C@@H]3C(=O)N(Cc4ccccc4)C(=O)[C@@H]3[C@]3(Cc4ccccc4)C(=O)N(c4ccccc4)C(=O)N23)c1 do in these assays?
MLL AF4-AF9 inh: -1.2; dFosB activator: -1.3; RAD52 inh: -0.7; DENV2 CPE rescue: 1.3; RAD54 inh: -2.4; GSIS activator: -1.7

How did CC(C)NC(=O)Nc1ccc2c(c1)C(=O)N([C@H](C)CO)C[C@@H](C)[C@H](CN(C)S(=O)(=O)c1ccc(Cl)cc1)O2 do in these assays?
MLL AF4-AF9 inh: -0.2; RAD52 inh: 5.1; DENV2 CPE rescue: -0.6; RAD54 inh: 56.2*; GSIS activator: 12.7

What do the screens show for `C[C@@H]1CN([C@@H](C)CO)S(=O)(=O)c2ccc(-c3cncnc3)cc2O[C@@H]1CN(C)C(=O)C1CCCCC1`?
MLL AF4-AF9 inh: 1.6; RAD52 inh: -2.2; DENV2 CPE rescue: 1.2; RAD54 inh: 0.5; GSIS activator: 5.0

Results for O=C1C=C(c2cccc(Br)c2)C[C@@H](c2ccc(Cl)cc2)C1 ?
MLL AF4-AF9 inh: 1.9; dFosB activator: 1.0; RAD52 inh: 29.4; DENV2 CPE rescue: 32.2*; RAD54 inh: -3.8

What do the screens show for `COc1ccc(C(CNC(=O)CCNC(=O)c2ccc(Br)cc2)N2CCOCC2)cc1` (stereo unspecified)?
MLL AF4-AF9 inh: -0.4; dFosB activator: -6.6; RAD52 inh: -8.6; DENV2 CPE rescue: 38.9*; RAD54 inh: -2.4; GSIS activator: -7.5

What do the screens show for `C[C@@H]1CN([C@@H](C)CO)C(=O)c2cccc(NS(=O)(=O)c3ccc(Cl)cc3)c2O[C@@H]1CN(C)Cc1ccc(C(F)(F)F)cc1`?
MLL AF4-AF9 inh: 1.8; RAD52 inh: -28.4; DENV2 CPE rescue: 6.0; RAD54 inh: -2.8; GSIS activator: -26.2

What do the screens show for `CCCNC(=O)N1C[C@@H](C)[C@H](OC)CN(C)C(=O)c2ccc(NC(=O)C3CCC3)cc2OC[C@H]1C`?
MLL AF4-AF9 inh: -2.2; RAD52 inh: 2.0; DENV2 CPE rescue: 39.7*; GSIS activator: -6.3

What do the screens show for `C[C@@H]1CN([C@@H](C)CO)C(=O)c2cccc(NC(=O)c3ccc(-c4nccs4)cc3)c2O[C@@H]1CN(C)S(C)(=O)=O`?
MLL AF4-AF9 inh: -1.7; RAD52 inh: 11.7; DENV2 CPE rescue: 24.0*; RAD54 inh: 2.0; GSIS activator: -4.4

Screening results from PubChem BioAssay.
